Source: PMC4242493, “Sequence specificity incompletely defines the genome-wide occupancy of Myc”
The full ranking holds about 33,000 sequences; the median of “normalized occupancy” is about 0.075, and the highest 2% start at about 0.095. The full list was thinned out, with the highest values kept by preference.

Target: MaxL homodimer (Homo sapiens, UniProt P61244 1-160)
Assay: universal protein-binding microarray (PBM); PBS-based mixture, 10 nM His-tagged protein dimer, 2% milk, 200 ng/uL BSA, 50 ng/uL salmon testes DNA, 0.02% TX-100; detection with Alexa 488 anti-His antibody;; high values mean tight binding
Settings: protein: recombinant; tags: C-terminal His-tag (pET21a); chain copies: 2; dsDNA, one strand shown
Procedure, shortened: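 His-tagged protein dimer at 10 nM was bound to Agilent 4 x 44 K 'all 10-mer' universal arrays and detected with 10 ng/μL fluorophore-conjugated anti-His antibody on a GenePix 4400A, giving an intensity per 8-mer. Binding occupancy normalises each intensity to the top-ranked one.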

Chain of MaxL homodimer (P61244 whole entry): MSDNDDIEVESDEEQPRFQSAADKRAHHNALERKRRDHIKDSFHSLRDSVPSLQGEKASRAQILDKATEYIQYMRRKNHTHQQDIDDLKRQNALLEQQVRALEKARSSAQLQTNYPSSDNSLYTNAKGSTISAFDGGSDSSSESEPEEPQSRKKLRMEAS

Sequence	binding signal
AGTCATGA	0.0829 normalized occupancy
CTTATGGC	0.0778 normalized occupancy
ACCATGTA	0.0876 normalized occupancy
AGAACGCA	0.0762 normalized occupancy
AATGTGAC	0.0908 normalized occupancy
CAGCGCGC	0.0795 normalized occupancy
GTATGCCA	0.0806 normalized occupancy
CCATGTGC	0.209 normalized occupancy
TAGATTGA	0.0791 normalized occupancy
ATAGCATG	0.103 normalized occupancy
CACGCCTA	0.0938 normalized occupancy
CCGTGGGA	0.0775 normalized occupancy
GAGCACAA	0.0775 normalized occupancy
GCGTGCCA	0.09 normalized occupancy
AAGTGTAT	0.0806 normalized occupancy
AAGCGTGG	0.121 normalized occupancy
AGTTCTAA	0.0746 normalized occupancy
CGTGCACA	0.0958 normalized occupancy
ACGTGAGG	0.0969 normalized occupancy
ACATGGCT	0.0932 normalized occupancy
AAACGCGA	0.0771 normalized occupancy
GTGTCGTA	0.0815 normalized occupancy
GGCATTAC	0.0758 normalized occupancy

Sequence	binding signal
GATGGCCA	0.0755 normalized occupancy
ACGCACGA	0.091 normalized occupancy
ACCACGAA	0.0771 normalized occupancy
CAAGCTGG	0.0721 normalized occupancy
GATTTTTA	0.0759 normalized occupancy
CAAATGCA	0.0784 normalized occupancy
CAAAATTG	0.0748 normalized occupancy
ATGAAGCA	0.082 normalized occupancy
TCTTATCA	0.0736 normalized occupancy
ACCCAAAG	0.072 normalized occupancy
CGTGTGCA	0.0981 normalized occupancy
GCGATTCC	0.0814 normalized occupancy
GAACGCGA	0.0778 normalized occupancy
AAGCACGC	0.0949 normalized occupancy
AGTCAGGC	0.0722 normalized occupancy
GAGATGGA	0.0798 normalized occupancy
ACCATATC	0.0845 normalized occupancy
CCGCATCC	0.0787 normalized occupancy
CCACGCTC	0.0965 normalized occupancy
CTCATGAA	0.0856 normalized occupancy
CCATGCAG	0.0965 normalized occupancy
ACATGTAA	0.0953 normalized occupancy
AATGCGAC	0.0782 normalized occupancy

Sequence	binding signal
CGTGCACG	0.123 normalized occupancy
CTCCACGC	0.101 normalized occupancy
GAACATTA	0.0812 normalized occupancy
AATGCATC	0.0763 normalized occupancy
ACGTATTA	0.0818 normalized occupancy
TGCGTGAA	0.0808 normalized occupancy
CATGCACC	0.0986 normalized occupancy
ATGACTAC	0.0811 normalized occupancy
ATGACTTG	0.0818 normalized occupancy
CACGTTCC	0.096 normalized occupancy
ATGTGCGC	0.0928 normalized occupancy
ATGAGGGG	0.0902 normalized occupancy
CACACATG	0.136 normalized occupancy
ACGAGAGG	0.0776 normalized occupancy
AGACGTGA	0.0821 normalized occupancy
AAATATAC	0.0881 normalized occupancy
CATCAAGC	0.0726 normalized occupancy
CGGCAGCC	0.0724 normalized occupancy
AGAGCGTA	0.0758 normalized occupancy
AACTCTAC	0.0729 normalized occupancy
ACATAGAA	0.0839 normalized occupancy
GAGCACAC	0.0956 normalized occupancy
CGACTAAA	0.0736 normalized occupancy

Sequence	binding signal
GATGCTCA	0.0734 normalized occupancy
CGCGCGTA	0.0797 normalized occupancy
GAGTCTGA	0.0726 normalized occupancy
CGACGCTA	0.0724 normalized occupancy
CCCATGCC	0.0969 normalized occupancy
ACCACCTA	0.082 normalized occupancy
CAAGGGGC	0.0772 normalized occupancy
CACGCGCG	0.133 normalized occupancy
AACGTATA	0.0869 normalized occupancy
GTCGTGTA	0.0822 normalized occupancy
GCCCACGC	0.0978 normalized occupancy
CAGTAAAC	0.0746 normalized occupancy
AGGTGGAC	0.0775 normalized occupancy
GTGGAAAA	0.0879 normalized occupancy
ACAGCATG	0.127 normalized occupancy
CGGCATGA	0.0962 normalized occupancy
ATGCTTTC	0.0842 normalized occupancy
ATGGGTAG	0.0856 normalized occupancy
GATGTACA	0.0827 normalized occupancy
ATAGACCC	0.0762 normalized occupancy
CGATGCCC	0.0786 normalized occupancy
CGCATTCA	0.0752 normalized occupancy
GATGCTTA	0.0759 normalized occupancy

Sequence	binding signal
CGCTTGTA	0.0739 normalized occupancy
CCGTGTGC	0.0858 normalized occupancy
ATGAACAA	0.0807 normalized occupancy
CGCATGGC	0.127 normalized occupancy
GCATGCCA	0.108 normalized occupancy
ACAGCGTC	0.0731 normalized occupancy
ACGGCACC	0.0742 normalized occupancy
ACACGTCG	0.0849 normalized occupancy
GCACACAC	0.0907 normalized occupancy
ACGCCGCT	0.0763 normalized occupancy
GCACGCAC	0.0902 normalized occupancy
CGAAAGCA	0.0741 normalized occupancy
AGTGTGTA	0.0806 normalized occupancy
GGTCCCGA	0.0733 normalized occupancy
AAGCGTAT	0.0722 normalized occupancy
ACCGGTTA	0.0751 normalized occupancy
AAAGTGAA	0.0782 normalized occupancy
ACCATCCT	0.0757 normalized occupancy
CCACGGAC	0.0742 normalized occupancy
